# Experimental data published in the supplement of paper PMC6555819.
# How the values were obtained:
# Experiment in all cases: PBM binding z-score (relative to random genomic background probes); higher = stronger binding; sequences stand for … in GC…GCGATTGACAGCGTAGAATGAAGG
# [1] = system: FXR:RXRa (NR concentration 270 nM, RXRa partner concentration 90 nM)
# Method in brief: (§1)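 Random background probes are the reference for binding z-scores. These scores derive from regression-normalized fluorescence on custom Agilent 4×180K protein-binding microarrays incubated 1 h with ligand-free nuclear receptor dimers. Binding was detected with antibodies against each partner (one per run).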
# [2] = system: LXRa:RXRa (NR concentration 270 nM, RXRa partner concentration 90 nM)
# Method in brief: as §1
# [3] = system: LXRa homodimer (NR concentration 270 nM)
# Method in brief: as §1
# [4] = system: LXRb:RXRa (NR concentration 270 nM, RXRa partner concentration 90 nM)
# Method in brief: as §1
# [5] = system: LXRb homodimer (NR concentration 270 nM)
# Method in brief: as §1
# [6] = system: PPARa:RXRa (NR concentration 270 nM, RXRa partner concentration 90 nM)
# Method in brief: as §1
# [7] = system: PPARg:RXRa (NR concentration 180 nM, RXRa partner concentration 90 nM)
# Method in brief: as §1
# [8] = system: PPARg:RXRa 270nM:90nM, anti-RXR (NR concentration 270 nM, RXRa partner concentration 90 nM)
# Method in brief: as §1
# [9] = system: PPARg:RXRa 30nM:10nM, anti-RXR (NR concentration 30 nM, RXRa partner concentration 10 nM)
# Method in brief: as §1
# [10] = system: PPARg:RXRa 90nM:30nM, anti-RXR (NR concentration 90 nM, RXRa partner concentration 30 nM)
# Method in brief: as §1
Sequence,PBM binding z-score [1],PBM binding z-score [2],PBM binding z-score [3],PBM binding z-score [4],PBM binding z-score [5],PBM binding z-score [6],PBM binding z-score [7],PBM binding z-score [8],PBM binding z-score [9],PBM binding z-score [10]
CCTATTAGTTGACCATAAGGACAACCGAAGCTCG,1.29,0.43,0.89,0.473,1.33,0.262,0.871,0.107,0.251,0.449
TCTAGTTGGTAACGGAGGTCACACACGACGGGTA,2.77,3.39,3.31,3.27,0.826,3.7,2.37,3.33,3.38,3.55
TCTATTATTTGATTAGGGCAACCGAAACAGCGGA,0.94,0.738,1.29,1.08,1.33,1.34,0.291,2.43,4.02,3.25
TAGCCTATGTCATGGGCCAGTATACCACGCGAAC,-0.15,-0.356,-0.253,-0.589,-0.827,-0.267,0.56,-0.0658,-0.369,-0.213
ATCTCTAGGTAAGACTCAGTTCAGTCAAGAACGC,0.474,0.647,0.721,0.685,0.923,0.293,0.116,0.136,0.155,0.184
CCTATTGGTTGACCATAAGGGCAACCGAAGCTCG,0.484,-0.0111,-0.255,0.153,-0.527,0.421,0.215,0.235,-0.263,-0.214
ACGGACAGGTGAGTGAAGGTAACTCAGCTGGACG,0.715,0.141,-0.591,-0.294,-0.864,0.253,0.452,0.12,-0.363,0.0719
AGAATGACGTTATTAAGATCAGGGAATTGCGGTC,-0.71,-0.589,-0.146,-0.6,-0.12,-0.251,0.405,0.0531,-0.0762,0.151
GGAACGAGGGCATTCCAGTTGATAGCATGGCGAT,1.15,1.43,-0.298,0.454,-0.264,1.42,0.909,0.848,-0.214,0.301
AGAATCAGGTTACCAAAGATCAGGGAAACGCTTG,0.0425,4.27,-0.14,1.12,0.162,1.69,1.24,1.19,0.411,0.466
CGTCAAAGTTCAACGTAACGTAACAGAAAGCAGC,6.54,5.59,2.98,3.72,1.38,4.94,4.58,4.97,2.08,3.84
ATCGAAAGGTCGACGAGGTGAGGATACACCGTTT,4.5,3.36,0.0188,2.44,0.655,4.27,3.09,3.46,1.36,2.36
ACTTACGGGTCACCGAGGTTATAGCACGCGTATA,7.33,5.59,1.1,4.77,0.402,6.19,7.11,6.57,3.18,5.44
ACTAGCTGGCCAAGTTTGGGTCACTCAAACAAAG,-0.286,-0.318,-0.768,0.339,-0.865,1.03,-0.347,0.0249,-0.62,-0.218
TTACGAAGGTGAAGGTCGTTGATCCCTCTGTAGA,2.35,1.9,-0.207,1.48,-0.709,2.66,2.48,3.86,2.7,3.16
TCTTGGAGATCAGCAGGTTAAGAAAGCTGGCCAA,0.173,-0.0127,-0.38,0.0269,-0.539,0.752,-0.546,0.883,2.2,1.52
CCTACTGGGCCAAAGGTCAATGATTCCAATGCTC,4.07,4.39,2.6,4.52,0.165,6.29,12.1,10.4,10,12.8
TCGAGTAGTTTAGGGGCATTCAGAATGGCGTCGA,-0.0607,0.048,-0.581,0.829,-0.452,0.549,-0.393,0.237,0.631,0.559
TCGAGTAGGTTGGGGGCATTCAGAATGGCGTCGA,1.39,1.94,0.352,3.96,6.82,2.48,0.614,2.35,2.29,2.28
GCTGCTAGGTCAGGTTGGTCAGCTCACGGGTACG,1.27,0.883,-0.243,0.696,-0.186,1.57,0.553,0.724,-0.171,0.333
TCTCGGAGGATACGAAGGTCAGAGCTTTCCAGAG,0.399,0.672,-0.0784,0.653,-1.33,1.55,0.177,1.23,1.89,1.51
TCTATTAGTTGATTAGGACAACCGAAACAGCGGA,0.957,0.808,0.615,0.807,1.17,0.875,0.378,2.18,4.26,3.32
CAAGCTAGGTCACGAAAGGTCAAAGTCGAATGAC,7.45,8.14,8.09,7.63,2.75,6.5,7.39,7.14,4.23,6.31
GGAACGAGGGTAAAGTTGATAGCATCTGTCGACG,0.472,0.494,-0.531,0.361,-0.696,3.37,5.63,6.72,4.9,7.39
